Results: the supplement of paper PMC10849652
Targets with a hit are over-represented here; the source holds about 7,900 in all. About 0.6% of all pairs of compound and target were hits.

Columns and labels:
Experiment in all cases: log2 fold change, soluble protein after heating vs DMSO (PISA); higher = thermal stabilisation; K562 cells, 10 uM, 30 min; active = over 0.2 and 3.5 SD of the protein, either way, in both replicates (recomputed)
[1] = compound: Cc1ccc(NC(=O)c2ccc(CN3CC[C@H](N(C)C)C3)c(C(F)(F)F)c2)cc1Nc1nccc(-c2cncnc2)n1 [bafetinib]
Summary of the method: (§1)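 K562 cells at 2×10^6 cells/mL were exposed to 10 μM compound for 30 min, then aliquots were heated for 3 min across 48°C-58°C, pooled, and extracted in PBS containing 0.5% NP-40 at 4°C. The supernatant after 21,000xg for 90 min was taken as soluble protein and measured by TMTpro 16plex LC-MS/MS with channel sums equalised. Thermal stability is reported relative to control samples, with values from duplicates. Fold changes are given on a log2 scale.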

[2] = compound: Cc1cccc(CC(=O)N2CCc3c2ccc(-c2cn(C)c4ncnc(N)c24)c3F)n1
Summary of the method: as §1

[3] = compound: Cc1cn(-c2cc(NC(=O)c3ccc(C)c(Nc4nccc(-c5cccnc5)n4)c3)cc(C(F)(F)F)c2)cn1 [nilotinib]
Summary of the method: as §1

[4] = compound: Cc1nc(Nc2n[nH]c3c2CN(C(=O)N[C@H](CN(C)C)c2ccccc2)C3(C)C)c2sccc2n1
Summary of the method: as §1

[5] = compound: Cc1nc(Nc2ncc(C(=O)Nc3c(C)cccc3Cl)s2)cc(N2CCN(CCO)CC2)n1 [dasatinib]
Summary of the method: as §1

[6] = compound: Cc1ncc(-c2ccnc(Nc3ccc(S(C)(=O)=O)cc3)n2)n1C(C)C
Summary of the method: as §1

[7] = compound: Cn1cc(-c2ccc3c(c2)CCN3C(=O)Cc2cccc(C(F)(F)F)c2)c2c(N)ncnc21
Summary of the method: as §1

[8] = compound: Cn1cc(-c2ccc3nnc(C(F)(F)c4ccc5ncccc5c4)n3n2)cn1
Summary of the method: as §1

[9] = compound: Cn1cncc1[C@@](N)(c1ccc(Cl)cc1)c1ccc2c(c1)c(-c1cccc(Cl)c1)cc(=O)n2C [tipifarnib]
Summary of the method: as §1

[10] = compound: FC(F)(F)c1ccc(/C=C/c2nc(COc3ccc(CCCCn4ccnn4)cc3)co2)cc1 [mubritinib]
Summary of the method: as §1

Measured: log2 fold change

HDGFL2 (UniProt Q7Z4V5)
inactive: [1] -0.017 | [2] -0.013 | [3] -0.007 | [4] -0.061 | [5] 0.035 | [6] -0.029 | [7] -0.018 | [8] -0.048 | [9] 0.032 | [10] 0.098

IDI1 isoform 2 (UniProt Q13907)
inactive: [1] -0.019 | [2] -0.038 | [3] 0.049 | [4] 0.022 | [5] 0.002 | [6] -0.01 | [7] 0.096 | [8] -0.012 | [9] 0.018 | [10] 0.054

HNRNPC isoform 2 (UniProt P07910)
inactive: [1] 0.159 | [2] -0.228 | [3] 0.054 | [4] -0.099 | [5] 0.425 | [6] -0.286 | [7] -0.431 | [8] -0.173 | [9] 0.596 | [10] -0.268

HSD17B12 (UniProt Q53GQ0)
inactive: [1] 0.067 | [2] -0.039 | [3] 0.184 | [4] -0.039 | [5] -0.095 | [6] 0.002 | [7] 0.092 | [8] -0.02 | [9] 0.089 | [10] -0.018

GCC2 (UniProt Q8IWJ2)
inactive: [1] 0.033 | [2] -0.045 | [3] -0.14 | [4] -0.071 | [5] -0.011 | [6] 0.119 | [7] -0.032 | [8] 0.02 | [9] 0.051 | [10] -0.088

GNB2 (UniProt P62879)
Chain of UniProt P62879 (P62879 whole entry, looked up): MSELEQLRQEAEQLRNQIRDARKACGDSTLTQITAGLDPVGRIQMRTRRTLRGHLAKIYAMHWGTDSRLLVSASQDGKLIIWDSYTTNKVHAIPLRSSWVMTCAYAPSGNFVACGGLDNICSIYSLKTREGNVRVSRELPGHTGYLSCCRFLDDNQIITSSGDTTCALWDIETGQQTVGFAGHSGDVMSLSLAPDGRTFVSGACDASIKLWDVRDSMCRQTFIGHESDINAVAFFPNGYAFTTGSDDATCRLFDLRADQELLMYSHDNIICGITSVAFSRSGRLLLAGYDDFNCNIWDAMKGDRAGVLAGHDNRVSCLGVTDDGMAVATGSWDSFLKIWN
inactive: [1] 0.12 | [2] -0.002 | [3] 0.077 | [4] -0.018 | [5] 0.057 | [6] -0.012 | [7] 0.028 | [8] -0.032 | [9] 0.003 | [10] -0.028

FANCI (UniProt Q9NVI1)
Chain of UniProt Q9NVI1 (Q9NVI1 whole entry, looked up): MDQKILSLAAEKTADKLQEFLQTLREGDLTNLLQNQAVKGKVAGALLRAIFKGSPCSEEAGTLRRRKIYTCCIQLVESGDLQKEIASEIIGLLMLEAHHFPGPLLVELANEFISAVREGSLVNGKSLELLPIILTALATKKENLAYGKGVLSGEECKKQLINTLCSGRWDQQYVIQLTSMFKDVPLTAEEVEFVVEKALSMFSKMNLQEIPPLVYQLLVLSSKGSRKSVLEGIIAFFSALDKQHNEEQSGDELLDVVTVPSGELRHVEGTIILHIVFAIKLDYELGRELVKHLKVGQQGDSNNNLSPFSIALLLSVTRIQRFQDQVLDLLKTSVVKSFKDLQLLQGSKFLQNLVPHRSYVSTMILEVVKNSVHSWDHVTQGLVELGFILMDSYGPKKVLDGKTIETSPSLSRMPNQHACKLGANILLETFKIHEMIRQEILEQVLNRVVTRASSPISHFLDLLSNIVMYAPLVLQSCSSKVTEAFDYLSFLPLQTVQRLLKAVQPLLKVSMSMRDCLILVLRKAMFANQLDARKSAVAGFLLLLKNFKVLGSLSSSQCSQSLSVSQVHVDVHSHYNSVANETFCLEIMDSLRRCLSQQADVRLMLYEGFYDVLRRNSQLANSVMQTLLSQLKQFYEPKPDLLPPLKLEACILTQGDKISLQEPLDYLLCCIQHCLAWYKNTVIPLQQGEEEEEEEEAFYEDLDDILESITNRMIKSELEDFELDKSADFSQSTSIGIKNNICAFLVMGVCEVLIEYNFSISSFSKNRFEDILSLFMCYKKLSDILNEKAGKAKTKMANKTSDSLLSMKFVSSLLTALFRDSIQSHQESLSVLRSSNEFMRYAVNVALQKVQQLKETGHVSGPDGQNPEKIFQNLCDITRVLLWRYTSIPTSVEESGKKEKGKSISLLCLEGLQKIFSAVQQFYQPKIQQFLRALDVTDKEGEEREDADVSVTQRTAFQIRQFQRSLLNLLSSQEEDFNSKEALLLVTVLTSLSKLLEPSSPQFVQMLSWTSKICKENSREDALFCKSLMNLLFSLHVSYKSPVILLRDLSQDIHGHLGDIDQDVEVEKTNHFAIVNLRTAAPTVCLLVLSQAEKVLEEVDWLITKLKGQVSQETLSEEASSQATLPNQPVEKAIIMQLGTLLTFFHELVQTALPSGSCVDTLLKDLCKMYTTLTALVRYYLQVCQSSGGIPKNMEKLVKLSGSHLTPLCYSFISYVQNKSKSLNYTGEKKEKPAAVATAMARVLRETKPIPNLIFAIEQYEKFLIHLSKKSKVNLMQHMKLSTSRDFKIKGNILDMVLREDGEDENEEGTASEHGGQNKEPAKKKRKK
inactive: [1] -0.043 | [2] 0.041 | [3] -0.13 | [4] 0.113 | [5] -0.118 | [6] -0.085 | [7] 0.075 | [8] 0.098 | [9] -0.027 | [10] 0.086

FKBP7 (UniProt Q9Y680)
inactive: [1] 0 | [2] -0.04 | [3] 0.055 | [4] -0.058 | [5] 0.064 | [6] 0 | [7] 0.071 | [8] 0.012 | [9] 0.027 | [10] 0.031

GEMIN2 (UniProt O14893)
inactive: [1] -0.154 | [2] -0.124 | [3] -0.045 | [4] 0 | [5] 0.049 | [6] -0.027 | [7] -0.039 | [8] -0.095 | [9] 0.08 | [10] -0.048

GNPAT (UniProt O15228)
Chain of UniProt O15228 (O15228 whole entry, looked up): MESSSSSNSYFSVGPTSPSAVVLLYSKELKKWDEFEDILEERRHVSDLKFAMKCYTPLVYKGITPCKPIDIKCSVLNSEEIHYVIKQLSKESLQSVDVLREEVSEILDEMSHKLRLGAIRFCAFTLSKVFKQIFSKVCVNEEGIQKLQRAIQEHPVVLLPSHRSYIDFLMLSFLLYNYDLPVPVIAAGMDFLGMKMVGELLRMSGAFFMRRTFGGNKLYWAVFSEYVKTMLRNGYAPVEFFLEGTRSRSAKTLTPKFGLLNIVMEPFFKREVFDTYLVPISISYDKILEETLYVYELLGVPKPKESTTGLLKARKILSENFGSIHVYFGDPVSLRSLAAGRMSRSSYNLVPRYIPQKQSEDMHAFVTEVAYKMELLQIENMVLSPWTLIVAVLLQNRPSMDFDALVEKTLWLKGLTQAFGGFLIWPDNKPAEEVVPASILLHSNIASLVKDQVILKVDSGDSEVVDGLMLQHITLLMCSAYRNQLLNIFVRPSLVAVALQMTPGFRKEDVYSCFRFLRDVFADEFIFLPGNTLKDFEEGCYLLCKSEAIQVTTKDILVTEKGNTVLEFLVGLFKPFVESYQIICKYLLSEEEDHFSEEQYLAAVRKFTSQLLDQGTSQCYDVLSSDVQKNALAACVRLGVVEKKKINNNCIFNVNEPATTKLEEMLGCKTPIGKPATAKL
inactive: [1] -0.129 | [2] 0.045 | [3] -0.011 | [4] -0.008 | [5] 0.014 | [6] -0.028 | [7] 0.059 | [8] 0.005 | [9] 0.031 | [10] 0.005

HIP1 (UniProt O00291)
inactive: [1] -0.079 | [2] -0.069 | [3] -0.038 | [4] 0.063 | [5] 0.004 | [6] -0.079 | [7] -0.009 | [8] -0.002 | [9] -0.099 | [10] 0.077

GINS2 (UniProt Q9Y248)
inactive: [1] -0.025 | [2] 0.106 | [3] -0.024 | [4] -0.031 | [5] -0.265 | [6] 0.03 | [7] -0.057 | [8] -0.111 | [9] -0.064 | [10] 0.03

IDH3A (UniProt P50213)
Chain of UniProt P50213 (P50213 whole entry, looked up): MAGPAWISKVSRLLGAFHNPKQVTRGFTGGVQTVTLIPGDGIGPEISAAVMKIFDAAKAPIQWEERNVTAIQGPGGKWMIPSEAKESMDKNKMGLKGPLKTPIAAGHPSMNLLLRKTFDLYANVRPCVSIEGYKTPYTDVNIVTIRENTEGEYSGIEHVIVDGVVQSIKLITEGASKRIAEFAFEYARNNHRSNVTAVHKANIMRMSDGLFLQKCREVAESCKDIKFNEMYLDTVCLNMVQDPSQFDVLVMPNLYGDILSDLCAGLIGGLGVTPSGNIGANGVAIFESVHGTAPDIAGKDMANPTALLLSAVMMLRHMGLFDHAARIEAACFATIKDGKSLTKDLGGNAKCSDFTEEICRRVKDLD
inactive: [1] -0.016 | [2] 0.021 | [3] -0.027 | [4] -0.006 | [5] -0.005 | [6] -0.024 | [7] 0.045 | [8] 0.021 | [9] -0.001 | [10] 0.06

HMGN1 (UniProt P05114)
inactive: [1] -0.014 | [2] -0.012 | [3] -0.022 | [4] 0.057 | [5] 0.146 | [6] 0.019 | [7] -0.022 | [8] -0.048 | [9] 0.066 | [10] -0.049

HIST2H3A (UniProt Q71DI3)
inactive: [1] 0.198 | [2] -0.183 | [3] -0.054 | [4] -0.068 | [5] 0.215 | [6] -0.032 | [7] -0.258 | [8] -0.054 | [9] 0.031 | [10] -0.037

GAGE12F (UniProt P0CL80)
Chain of UniProt P0CL80 (P0CL80 whole entry, looked up): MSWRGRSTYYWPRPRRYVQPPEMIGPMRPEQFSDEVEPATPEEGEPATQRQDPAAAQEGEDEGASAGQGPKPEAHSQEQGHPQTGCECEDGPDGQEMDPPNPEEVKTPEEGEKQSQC
active: [2] -0.284
inactive: [1] -0.092 | [3] 0.052 | [4] -0.085 | [5] 0.009 | [6] -0.015 | [7] -0.004 | [8] -0.035 | [9] 0.053 | [10] 0.085

FARS2 (UniProt O95363)
inactive: [1] -0.058 | [2] 0.064 | [3] -0.126 | [4] 0.079 | [5] -0.058 | [6] -0.097 | [7] 0.039 | [8] 0.039 | [9] 0.018 | [10] -0.168

HDAC6 (UniProt Q9UBN7)
Chain of UniProt Q9UBN7 (Q9UBN7 whole entry, looked up): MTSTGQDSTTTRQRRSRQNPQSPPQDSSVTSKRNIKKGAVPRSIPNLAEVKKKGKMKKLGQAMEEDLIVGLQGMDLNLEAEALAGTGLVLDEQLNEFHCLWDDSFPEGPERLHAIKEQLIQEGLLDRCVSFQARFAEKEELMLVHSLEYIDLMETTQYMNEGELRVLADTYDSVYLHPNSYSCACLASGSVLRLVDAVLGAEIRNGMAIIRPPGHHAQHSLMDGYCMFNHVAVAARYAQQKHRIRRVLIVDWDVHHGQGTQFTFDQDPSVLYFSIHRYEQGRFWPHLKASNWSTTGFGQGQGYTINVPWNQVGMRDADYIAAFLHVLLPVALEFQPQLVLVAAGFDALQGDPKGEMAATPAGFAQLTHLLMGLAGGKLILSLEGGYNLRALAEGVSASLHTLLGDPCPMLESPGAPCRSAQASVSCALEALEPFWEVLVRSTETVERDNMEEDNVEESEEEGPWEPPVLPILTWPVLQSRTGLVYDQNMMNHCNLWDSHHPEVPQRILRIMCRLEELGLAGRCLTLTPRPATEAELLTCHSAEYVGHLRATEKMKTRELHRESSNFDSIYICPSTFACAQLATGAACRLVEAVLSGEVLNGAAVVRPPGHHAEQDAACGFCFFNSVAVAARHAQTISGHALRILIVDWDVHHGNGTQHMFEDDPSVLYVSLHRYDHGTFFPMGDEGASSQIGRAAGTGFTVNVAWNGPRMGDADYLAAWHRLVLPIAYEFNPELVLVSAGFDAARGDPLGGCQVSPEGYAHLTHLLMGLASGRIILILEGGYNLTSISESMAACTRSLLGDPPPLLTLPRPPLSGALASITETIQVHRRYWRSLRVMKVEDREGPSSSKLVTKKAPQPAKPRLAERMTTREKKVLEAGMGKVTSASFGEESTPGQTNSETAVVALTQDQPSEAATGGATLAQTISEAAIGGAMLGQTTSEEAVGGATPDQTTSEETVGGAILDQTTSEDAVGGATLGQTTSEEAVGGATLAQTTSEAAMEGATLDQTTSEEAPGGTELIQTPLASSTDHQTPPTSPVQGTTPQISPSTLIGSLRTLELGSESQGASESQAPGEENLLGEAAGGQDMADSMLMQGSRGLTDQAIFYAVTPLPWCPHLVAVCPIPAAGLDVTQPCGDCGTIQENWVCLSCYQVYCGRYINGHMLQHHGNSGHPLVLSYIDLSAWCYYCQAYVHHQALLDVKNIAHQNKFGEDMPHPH
inactive: [1] -0.18 | [2] -0.086 | [3] 0.126 | [4] -0.026 | [5] -0.107 | [6] -0.084 | [7] 0.055 | [8] -0.005 | [9] -0.009 | [10] 0.086

HDHD2 (UniProt Q9H0R4)
inactive: [1] 0.068 | [2] 0.018 | [3] 0.024 | [4] -0.04 | [5] 0.042 | [6] 0.006 | [7] 0.019 | [8] 0.028 | [9] -0.011 | [10] 0.045

GYG1 (UniProt P46976)
active: [3] 0.635
inactive: [1] 0.237 | [2] 0.035 | [4] -0.012 | [5] 0.052 | [6] -0.297 | [7] -0.06 | [8] -0.11 | [9] -0.009 | [10] -0.104

GNAI3 (UniProt P08754)
inactive: [1] 0.066 | [2] 0.033 | [3] 0.185 | [4] 0.008 | [5] 0.086 | [6] -0.004 | [7] -0.017 | [8] 0.018 | [9] -0.008 | [10] -0.032

GTF2A1 (UniProt P52655)
Chain of UniProt P52655 (P52655 whole entry, looked up): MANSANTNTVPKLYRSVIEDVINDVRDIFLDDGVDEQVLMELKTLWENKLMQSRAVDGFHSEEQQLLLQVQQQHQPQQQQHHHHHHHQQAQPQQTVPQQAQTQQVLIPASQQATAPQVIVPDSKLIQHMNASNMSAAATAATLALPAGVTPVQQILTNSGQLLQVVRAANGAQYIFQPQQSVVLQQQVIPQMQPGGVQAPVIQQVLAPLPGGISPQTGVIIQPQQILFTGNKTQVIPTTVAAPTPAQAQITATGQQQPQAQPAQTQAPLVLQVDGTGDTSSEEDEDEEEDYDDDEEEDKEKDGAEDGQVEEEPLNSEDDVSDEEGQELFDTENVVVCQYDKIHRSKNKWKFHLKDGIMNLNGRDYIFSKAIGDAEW
inactive: [1] 0 | [2] -0.047 | [3] 0.111 | [4] -0.047 | [5] 0.068 | [6] -0.078 | [7] 0.081 | [8] 0.349 | [9] 0.144 | [10] -0.008

H2AFX (UniProt P16104)
inactive: [1] 0.103 | [2] -0.198 | [3] -0.041 | [4] -0.025 | [5] 0.283 | [6] -0.012 | [7] -0.439 | [8] -0.146 | [9] 0.074 | [10] -0.111

FDPS (UniProt P14324)
Chain of UniProt P14324 (P14324 whole entry, looked up): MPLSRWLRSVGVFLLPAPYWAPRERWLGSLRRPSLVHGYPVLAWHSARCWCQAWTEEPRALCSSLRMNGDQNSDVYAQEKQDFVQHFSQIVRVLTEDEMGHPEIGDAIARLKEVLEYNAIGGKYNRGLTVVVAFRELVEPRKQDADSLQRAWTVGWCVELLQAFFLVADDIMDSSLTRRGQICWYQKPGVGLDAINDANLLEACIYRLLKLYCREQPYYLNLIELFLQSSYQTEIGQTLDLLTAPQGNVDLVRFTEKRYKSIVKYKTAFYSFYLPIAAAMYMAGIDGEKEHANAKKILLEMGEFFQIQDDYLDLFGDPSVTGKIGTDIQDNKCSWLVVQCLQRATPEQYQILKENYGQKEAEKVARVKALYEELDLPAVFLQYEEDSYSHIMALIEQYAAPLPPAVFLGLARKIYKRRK
inactive: [1] 0.057 | [2] 0.204 | [3] -0.156 | [4] 0.035 | [5] -0.392 | [6] -0.027 | [7] 0.209 | [8] 0.441 | [9] -0.258 | [10] 0.39

GATD1 (UniProt Q8NB37)
inactive: [1] 0.008 | [2] -0.021 | [3] 0.059 | [4] -0.016 | [5] -0.011 | [6] 0.119 | [7] 0.046 | [8] 0.015 | [9] 0.029 | [10] 0.035

HMGN2 (UniProt P05204)
inactive: [1] -0.013 | [2] -0.189 | [3] -0.025 | [4] 0.022 | [5] 0.053 | [6] 0 | [7] -0.025 | [8] 0.04 | [9] 0.079 | [10] 0.021

HBZ (UniProt P02008)
Chain of UniProt P02008 (P02008 whole entry, looked up): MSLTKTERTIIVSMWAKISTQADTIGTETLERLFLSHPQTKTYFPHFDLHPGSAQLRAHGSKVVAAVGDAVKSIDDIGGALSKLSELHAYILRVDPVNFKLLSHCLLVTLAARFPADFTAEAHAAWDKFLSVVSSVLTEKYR
inactive: [1] -0.013 | [2] 0.037 | [3] 0.018 | [4] 0.011 | [5] 0.073 | [6] -0.008 | [7] 0.137 | [8] 0.282 | [9] -0.183 | [10] 0.049

GALNT4 (UniProt Q8N4A0)
inactive: [1] -0.042 | [2] -0.042 | [3] -0.049 | [4] 0.006 | [5] -0.021 | [6] 0.042 | [7] 0.079 | [8] -0.005 | [9] 0.038 | [10] 0.035

HNRNPUL1 (UniProt Q9BUJ2)
active: [10] -0.231
inactive: [1] -0.011 | [2] -0.069 | [3] -0.032 | [4] -0.008 | [5] -0.061 | [6] 0.041 | [7] -0.03 | [8] -0.007 | [9] 0.059

GCDH (UniProt Q92947)
inactive: [1] -0.047 | [2] 0.007 | [3] 0.002 | [4] 0.017 | [5] -0.059 | [6] -0.001 | [7] 0.08 | [8] -0.129 | [9] -0.007 | [10] -0.028
